PubChem BioAssay AID1159580 (chemical genetic matrix, 2015)
“And” between values parts separate entries of the source, which are not always exact repeats. Equal entries are not always repeated. Among all 5,500 compounds or so, about 2,000 (36%) were called active. Another 18% or so got no clear call; they are omitted. No stated cut-off is given here; in the data, active means normalized growth mostly below about 0.91 (no sharp cut-off); inconclusive means no clear call, values can overlap the other calls; inactive means mostly above about 0.92. This is one part of the list.

Assay: chemical genetic growth profiling, strain panel (AID 1159580);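 further: tested at 20 µM; growth read once vehicle control cultures reached saturation at 30 °C; 1 = growth at the plate median or of vehicle wells; lower values mean less growth of the strain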
Details: S. cerevisiae deletion strains, growth OD

Measured: normalized growth

Nc1nc2ncc(=O)[nH]c2c(=O)[nH]1
inactive: locus YAL013W, strain DEP1, active compounds read low 1 | locus YAL021C, strain ccr4, active compounds read low 0.978 | locus YAL026C, strain drs2, active compounds read low 0.999 | locus YAL030W, strain snc1, active compounds read low 0.98 | locus YBL061C, strain skt5, active compounds read low 0.973 | locus YBR009C, strain hhf1, active compounds read low 0.995 | locus YBR021W, strain FUR4, active compounds read low 0.99 | locus YBR023C, strain chs3, active compounds read low 0.979 | locus YBR171W, strain sec66, active compounds read low 0.983 | locus YBR229C, strain ROT2, active compounds read low 1 | locus YBR231C, strain swc5, active compounds read low 0.989 | locus YBR279W, strain paf1, active compounds read low 0.984 | locus YCL011C, strain gbp2, active compounds read low 0.989 | locus YCL016C, strain dcc1, active compounds read low 0.976 | locus YCL029C, strain bik1, active compounds read low 0.989 | locus YCL061C, strain MRC1, active compounds read low 0.977 | locus YCL069W, strain vba3, active compounds read low 0.989 | locus YCR088W, strain abp1, active compounds read low 0.972 | locus YDL005C, strain med2, active compounds read low 0.965 | locus YDL035C, strain GPR1, active compounds read low 1.01 | locus YDL040C, strain nat1, active compounds read low 0.986 | locus YDL074C, strain BRE1, active compounds read low 1.06 | locus YDL101C, strain DUN1, active compounds read low 1 | locus YDL134C, strain PPH21, active compounds read low 1 | locus YDL185W, strain tfp1, active compounds read low 0.975 | locus YDL192W, strain arf1, active compounds read low 0.989 | locus YDR001C, strain nth1, active compounds read low 0.972 | locus YDR069C, strain doa4, active compounds read low 1.01 | locus YDR101C, strain arx1, active compounds read low 0.998 | locus YDR137W, strain rgp1, active compounds read low 0.971 | locus YDR150W, strain NUM1, active compounds read low 0.997 | locus YDR159W, strain sac3, active compounds read low 0.973 | locus YDR162C, strain NBP2, active compounds read low 1.01 | locus YDR195W, strain ref2 0.949 | locus YDR297W, strain sur2, active compounds read low 0.982 | locus YDR318W, strain mcm21, active compounds read low 0.993 | locus YDR334W, strain swr1, active compounds read low 0.98 | locus YDR335W, strain msn5, active compounds read low 0.978 | locus YDR388W, active compounds read low 0.985 | locus YDR392W, strain spt3, active compounds read low 0.927 | locus YDR502C, strain sam2, active compounds read low 0.996 | locus YEL003W, strain gim4, active compounds read low 0.981 | locus YEL037C, strain rad23, active compounds read low 0.995 | locus YEL061C, strain CIN8 (second series), active compounds read low 0.976 | locus YEL061C, strain CIN8, active compounds read low 1 | locus YER015W, strain faa2, active compounds read low 1 | locus YER016W, strain bim1, active compounds read low 0.984 | locus YER110C, active compounds read low 0.976 | locus YER111C, strain swi4, active compounds read low 0.957 | locus YER155C, strain BEM2 (second series), active compounds read low 0.985 | locus YER155C, strain BEM2, active compounds read low 0.993 | locus YER167W, strain BCK2, active compounds read low 0.994 | locus YFR010W, strain ubp6, active compounds read low 0.977 | locus YGL078C, strain dbp3, active compounds read low 0.976 | locus YGL086W, strain mad1, active compounds read low 0.989 | locus YGL167C, strain pmr1, active compounds read low 0.968 | locus YGL173C, strain kem1, active compounds read low 0.981 | locus YGL227W, strain vid30, active compounds read low 0.988 | locus YGL240W, strain doc1, active compounds read low 1 | locus YGL248W, strain PDE1, active compounds read low 1.01 | locus YGL253W, strain hxk2, active compounds read low 0.976 | locus YGR078C, strain PAC10, active compounds read low 1.03 | locus YGR135W, strain pre9, active compounds read low 1.02 | locus YGR229C, strain SMI1, active compounds read low 1.04 | locus YGR252W, strain gcn5, active compounds read low 1.01 | locus YHR013C, strain ard1, active compounds read low 0.946 | locus YHR027C, strain rpn1, active compounds read low 0.98 | locus YHR030C, strain SLT2, active compounds read low 1 and 0.966 | locus YHR079C, strain IRE1 (second series), active compounds read low 0.997 | locus YHR079C, strain IRE1, active compounds read low 0.967 | locus YHR094C, strain hxt1, active compounds read low 0.965 | locus YHR129C, strain ARP1, active compounds read low 1 | locus YHR142W, strain chs7, active compounds read low 0.941 | locus YHR200W, strain rpn10, active compounds read low 0.988 | locus YIL066C, strain RNR3, active compounds read low 1.01 | locus YIL073C, strain SPO22, active compounds read low 0.921 | locus YIL125W, strain kgd1, active compounds read low 0.981 | locus YIR030C, strain dcg1, active compounds read low 0.994 | locus YJL092W, strain hpr5, active compounds read low 0.976 | locus YJL095W, strain BCK1 (second series), active compounds read low 0.98 | locus YJL095W, strain BCK1, active compounds read low 1.06 and 0.983 | locus YJL115W, strain asf1, active compounds read low 0.977 | locus YJL129C, strain trk1, active compounds read low 0.953 | locus YJL134W, strain LCB3, active compounds read low 0.997 | locus YJL154C, strain vps35, active compounds read low 0.971 | locus YJL164C, strain tpk1, active compounds read low 0.979 | locus YJL166W, strain qcr8, active compounds read low 0.982 | locus YJL168C, strain set2, active compounds read low 0.988 | locus YJL187C, strain SWE1 (second series), active compounds read low 0.999 | locus YJL187C, strain SWE1, active compounds read low 0.976 | locus YJR043C, strain POL32, active compounds read low 1.01 | locus YJR066W, strain TOR1, active compounds read low 0.945
